In PubChem BioAssay (NCATS):
Records with an inconclusive call do not appear. Activity calls are given as the source filed them. Calls come from the whole dose curve; as a rule, active = well fitted curve in the direction sought with a large enough effect; inconclusive = small, poorly fitted or top-dose-only effect, or another doubt; inactive = no such curve, though single readings can be large; an effect the other way counts as inactive or inconclusive.

Tests used:
[1] = P-glycoprotein substrates identified in KB-8-5-11 adenocarcinoma cell line, qHTS therapeutic library screen (AID 1346987); note: nearly all actives have a fitted effect of over 65% in size
Summary of the method: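 Human cervical adenocarcinoma KB-8-5-11 cells, selected in colchicine to over-express P-gp and assayed without it, were exposed for 72 h to titrated compounds. An ATP-based luminescent viability signal gave AC50.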

Furin (Homo sapiens) = Furin (Homo sapiens) (UniProt P09958); experiment: Furin counterscreen qHTS for Zika virus inhibitors (AID 1347149); note: nearly all actives have a fitted effect of over 70% in size; note: potency is the fitted concentration of half-maximal effect
Chain of Furin (Homo sapiens) (P09958 whole entry, looked up): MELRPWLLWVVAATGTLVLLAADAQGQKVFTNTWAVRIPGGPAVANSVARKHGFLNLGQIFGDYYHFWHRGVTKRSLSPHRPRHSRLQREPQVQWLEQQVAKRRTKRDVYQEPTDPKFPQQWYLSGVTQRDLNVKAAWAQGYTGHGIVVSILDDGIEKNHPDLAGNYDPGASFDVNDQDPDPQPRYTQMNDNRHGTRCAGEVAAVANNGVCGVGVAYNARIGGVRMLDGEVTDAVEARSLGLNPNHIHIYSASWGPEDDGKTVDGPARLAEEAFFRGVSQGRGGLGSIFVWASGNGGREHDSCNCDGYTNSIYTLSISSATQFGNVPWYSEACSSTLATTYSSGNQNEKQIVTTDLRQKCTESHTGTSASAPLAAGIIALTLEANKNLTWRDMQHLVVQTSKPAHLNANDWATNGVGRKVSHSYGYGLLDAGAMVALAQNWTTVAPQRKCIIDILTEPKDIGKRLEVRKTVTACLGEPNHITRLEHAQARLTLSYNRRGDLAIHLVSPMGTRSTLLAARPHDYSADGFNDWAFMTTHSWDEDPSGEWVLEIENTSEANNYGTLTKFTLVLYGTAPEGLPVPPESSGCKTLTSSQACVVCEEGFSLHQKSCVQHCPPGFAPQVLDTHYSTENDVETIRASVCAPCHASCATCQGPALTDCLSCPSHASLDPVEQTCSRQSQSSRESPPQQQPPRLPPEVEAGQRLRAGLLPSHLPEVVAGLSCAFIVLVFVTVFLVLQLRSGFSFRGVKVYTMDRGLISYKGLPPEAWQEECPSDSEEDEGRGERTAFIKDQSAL
Summary of the method: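 Counterscreen measures cleavage of 2 microM BOC-RVRR-AMC, below its ~15 microM Km, by 5 nM full-length human furin at pH 7.0 after a 15-min compound preincubation. Inhibition derives from the 15-min fluorescence increase at 37C.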

[2] = system: Zika virus NS2B-NS3 protease (linked construct); experiment: Confirmatory screen NINDS AMC qHTS for Zika virus inhibitors (AID 1347152); note: nearly all actives have a fitted effect of over 70% in size; note: potency is the fitted concentration of half-maximal effect
Summary of the method: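 Enzyme (1 nM, linked construct) was preincubated with compound for 15 minutes at room temperature in 10 mM Tris-HCl pH 8.0 with 0.01% Tween 20. Bz-Nle-Lys-Arg-Arg-AMC was then added to 10 microM, and AMC fluorescence was recorded immediately and after 15 minutes.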

[3] = ZIKV-mCherry secondary qHTS for Zika virus inhibitors (AID 1347158); note: top concentration of the series differs between compounds
Summary of the method: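 This orthogonal imaging screen measured ZIKV-mCherry infection of Vero cells exposed to compound, MOI 1, 48-72 h. Percent infection came from segmented nuclei scored mCherry-positive above 3 SD of negative controls.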

[4] = system: Zika virus NS2B-NS3 protease (unlinked complex); experiment: Primary screen GU Rhodamine qHTS for Zika virus inhibitors: Unlinked NS2B-NS3 protease assay (AID 1347159); note: potency is the fitted concentration of half-maximal effect; nearly all actives have a fitted effect of over 60% in size
Summary of the method: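 Buffer 10 mM Tris-HCl pH 8.0, 0.01% Tween 20. Unlinked protease 25 nM; compound preincubation 15 min, RT, protected from light. Substrate Rhod110, 1.5 microM; ~15% conversion in 15 min.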

[5] = system: Zika virus NS2B-NS3 protease (linked construct); experiment: Primary screen NINDS Rhodamine qHTS for Zika virus inhibitors (AID 1347160); note: potency is the fitted concentration of half-maximal effect; nearly all actives have a fitted effect of over 55% in size
Summary of the method: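 Aprotinin served as in-plate control. Conditions: 25 nM linked NS2B-NS3, pH 8.0 Tris buffer, titrated compounds, 15 min preincubation and 15 min reaction with 1.5 microM Rhod110 substrate at room temperature.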

[6] = Confirmatory screen NINDS Rhodamine qHTS for Zika virus inhibitors (AID 1347161); note: potency is the fitted concentration of half-maximal effect; nearly all actives have a fitted effect of over 60% in size
Summary of the method: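 Single-chain NS2B-NS3 protease, 25 nM, pH 8.0; compounds preincubated 15 min. Activity: Rhodamine110 release from 1.5 microM substrate over 15 min, room temperature, data fitted to 4-parameter Hill.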

[7] = system: Zika virus NS2B-NS3 protease (linked); experiment: 384 well plate NINDS AMC confirmatory qHTS for Zika virus inhibitors (AID 1347163); note: nearly all actives have a fitted effect of over 50% in size; note: potency is the fitted concentration of half-maximal effect
Summary of the method: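 Enzyme (5, 30 or 60 nM final) first met test compounds for ~15 min. The AMC-tagged peptide Ac-VKTGKR-AMC followed at 30 microM. Fluorescence was then recorded at 25 min and scaled against no-enzyme and no-inhibitor wells.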

[8] = system: Zika virus NS2B-NS3 protease (linked construct); experiment: 384 well plate NINDS Rhodamine confirmatory qHTS for Zika virus inhibitors (AID 1347164);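 note: fluorescence from protease cleavage of Ac-LKRR-rhodamine 110 substrate; nearly all actives have a fitted effect of over 65% in size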; note: potency is the fitted concentration of half-maximal effect
Summary of the method: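 Enzyme (final 5/30/60 nM) + cpd (DMSO), ~15 min; add Ac-LKRR-Rd 10 microM final; 25 min RT, dark; FI ex 485/em 538; normalized to no-enzyme, no-inhibitor ctrls; aprotinin intraplate ctrl.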

[9] = system: Zika virus NS2B-NS3 protease (unlinked complex); experiment: Confirmatory screen GU AMC qHTS for Zika virus inhibitors (AID 1347153);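 note: enzyme at 25 nM with substrate at 10 µM below its Km of 18.3 µM; potency is the fitted concentration of half-maximal effect; nearly all actives have a fitted effect of over 70% in size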
Summary of the method: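 Noncovalent NS2B hydrophilic domain/NS3 protease complex (25 nM) in 10 mM Tris-HCl pH 8.0, 0.01% Tween 20 was preincubated 15 min at room temperature with compounds. Then 10 µM AMC substrate (Km 18.3 µM) was added; fluorescence was read over 15 min and fitted to a 4-parameter Hill equation.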

Measured: Potency

C/C(=C\CC/C(C)=C/CC[C@]1(C)CCc2cc(O)cc(C)c2O1)CC/C=C(\C)C(=O)O
active: [2] 19.2 µM | [4] 8.91 µM | [5] 2.2 µM | [6] 1.92 µM | [7] 5.01 µM | [8] 2.51 µM
inactive: [1] | Furin (Homo sapiens) | [3]

Cn1nccc1-c1ccccc1Oc1ccc(S(=O)(=O)Nc2nccs2)cc1C#N
inactive: [1]

COC(=O)[C@H](c1ccccc1Cl)N1CCC2SC(=O)C=C2C1 (some centres not stated)
inactive: [1]

CC1(C)CCC2(C(=O)O)CCC3(C)C(=CCC4C5(C)CCC(O)C(C)(CO)C5C(O)CC43C)C2C1 (configuration not stated)
inactive: [1]

CC1C(O)C(O)C2C(C(=O)OCCc3ccc(O)cc3)=COC(O[C@@H]3O[C@H](CO)[C@@H](O)[C@H](O)[C@H]3O)C12 (some centres not stated)
inactive: [1] | Furin (Homo sapiens) | [2]
active: [5] 8.91 µM | [6] 15.2 µM | [8] 3.98 µM

C=C1CCC2C(C)(C)CCC[C@]2(C)[C@H]1CC/C(C)=C/C(=O)O (some centres not stated)
active: [2] 44.1 µM | [9] 39.3 µM | [4] 3.55 µM | [5] 5.62 µM | [6] 4.94 µM | [7] 2 µM
inactive: [1] | Furin (Homo sapiens)

COc1cc(Nc2ccc([N+](=O)[O-])cc2C(=O)O)cc2ccccc12
active: [2] 15.6 µM | [4] 2.24 µM | [5] 2.82 µM | [6] 2.21 µM | [7] 2.82 µM | [8] 1.41 µM
inactive: [1] | Furin (Homo sapiens)

CC(C)c1ccc2c(c1)[C@H](O)CC1[C@@](C)(C(=O)O)CCC[C@]21C (some centres not stated)
inactive: [1]

O=C(O)C1(c2ccc(-c3ccc(Cl)c(Cl)c3)c(F)c2)CC1
active: [2] 44.1 µM | [9] 44.1 µM | [4] 7.94 µM | [5] 8.91 µM | [6] 6.98 µM | [7] 14.1 µM
inactive: [1] | Furin (Homo sapiens)

COc1ccc(S(=O)(=O)Nc2nc(-c3cccc([N+](=O)[O-])c3)cs2)cc1OC
inactive: [1]

Cc1ccc2[nH]c(=O)c(C3=NN(C(=O)CCC(=O)O)C(c4ccc(Br)cc4)C3)c(-c3ccccc3)c2c1 (configuration not stated)
active: Furin (Homo sapiens) 69.8 µM | [2] 44.1 µM | [9] 49.4 µM | [4] 6.31 µM | [5] 3.16 µM | [6] 3.93 µM
inactive: [1] | [7] | [8]

COc1cc(/C=C/c2ccccc2)c(C(=O)O)c(O)c1CC=C(C)C
active: Furin (Homo sapiens) 19.3 µM | [2] 34.3 µM | [9] 34.3 µM | [4] 4.47 µM | [5] 10 µM | [6] 4.85 µM
inactive: [1]

COc1cccc(CNc2ccc(S(=O)(=O)Nc3nc4ccccc4s3)cc2)c1O
inactive: [1] | Furin (Homo sapiens) | [3]
active: [4] 3.55 µM | [6] 3.93 µM

C/C=C/C=C/C=C/C(=O)O[C@@H]1[C@@H](OC)C2=C(C(=O)N(C(CCC(=O)O)C(=O)O)C2)[C@@]2(C)CCCC(C)(C)[C@H]12 (some centres not stated)
active: [2] 24.2 µM | [9] 9.61 µM | [4] 4.47 µM | [5] 7.08 µM | [6] 2.71 µM | [7] 2.24 µM | [8] 15.8 µM
inactive: [1] | Furin (Homo sapiens) | [3]

C=C1C(=O)O[C@@H]2CC(C)=C([C@@H](C)CCCOC(C)=O)[C@@H](O)[C@H]12
inactive: [1]

CC(O)C/C=C/C=C/C(=O)OC1C=C2COC(=O)C2(O)C2(C)CCCC(C)(C)C12 (configuration not stated)
inactive: [1]
